Reference: PubChem BioAssay (EPA / NIEHS)
Active and inactive are the calls of the source. How the source made its calls: active means hit-call score of the fitted dose curve at least 0.9, where 1 is the maximum; inactive means score below 0.9.

Tests used:
[1] = ATG_CRE_CIS: Attagene CIS-FACTORIAL HepG2 Assay for human cAMP Responsive Element (CRE) binding protein 3 (AID 2282926); details: HepG2 CRE cis-reporter, Attagene multiplexed mRNA; actives raise or lower the signal
Method in brief: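 Liver-derived HepG2, transfected with a CRE-containing reporter panel, exposed 24 h; transcript levels sized and quantified by capillary electrophoresis of labelled amplicons; signal changes either way referenced to vehicle.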

[2] = molecular target: CCAAT/enhancer-binding protein beta (Homo sapiens) (UniProt P17676); assay: ATG_C_EBP_CIS: Attagene CIS-FACTORIAL HepG2 Assay for human CCAAT/Enhancer Binding Protein (C/EBP) beta (AID 2282927); details: HepG2 Attagene cis-factorial transcription factor reporter; actives raise or lower the signal
Chain of CCAAT/enhancer-binding protein beta (Homo sapiens) (P17676 whole entry, looked up): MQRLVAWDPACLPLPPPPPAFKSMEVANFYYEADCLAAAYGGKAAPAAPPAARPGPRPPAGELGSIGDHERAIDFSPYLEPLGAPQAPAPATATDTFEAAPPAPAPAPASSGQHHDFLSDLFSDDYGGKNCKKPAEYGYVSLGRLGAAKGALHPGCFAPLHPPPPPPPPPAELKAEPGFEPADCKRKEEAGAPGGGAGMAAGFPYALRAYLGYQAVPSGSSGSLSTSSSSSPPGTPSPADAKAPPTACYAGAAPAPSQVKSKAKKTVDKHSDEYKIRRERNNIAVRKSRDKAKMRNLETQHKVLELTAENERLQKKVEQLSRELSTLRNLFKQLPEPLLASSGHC
Method in brief: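 Following a 24 h incubation with test chemical, transfected HepG2 cells yielded RNA whose reporter transcripts were quantified by RT-PCR and fluorescent capillary electrophoresis, with DMSO serving as baseline for bidirectional fitting.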

[3] = ATG_CMV_CIS: Attagene CIS-FACTORIAL HepG2 Assay for human CMV (Internal Marker) (AID 2282928); details: HepG2 CMV promoter reporter, transcription factor profiling; actives raise or lower the signal;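 further: endpoint acts as a background internal control marker rather than a target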
Method in brief: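 24 h chemical treatment, HepG2 with transient multi-reporter transfection; RNA → oligo(dT) RT → PCR → 6-FAM extension → HpaI digest → CE fluorescence. Bidirectional fit, DMSO negative control.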

[4] = molecular target: Aryl hydrocarbon receptor (Homo sapiens) (UniProt P35869); assay: ATG_Ahr_CIS: Attagene CIS-FACTORIAL HepG2 Assay for human Aryl Hydrocarbon Receptor (Ahr) (AID 2282930); details: HepG2 AhR cis-factorial reporter transcription; actives raise or lower the signal
Chain of Aryl hydrocarbon receptor (Homo sapiens) (P35869 whole entry, looked up): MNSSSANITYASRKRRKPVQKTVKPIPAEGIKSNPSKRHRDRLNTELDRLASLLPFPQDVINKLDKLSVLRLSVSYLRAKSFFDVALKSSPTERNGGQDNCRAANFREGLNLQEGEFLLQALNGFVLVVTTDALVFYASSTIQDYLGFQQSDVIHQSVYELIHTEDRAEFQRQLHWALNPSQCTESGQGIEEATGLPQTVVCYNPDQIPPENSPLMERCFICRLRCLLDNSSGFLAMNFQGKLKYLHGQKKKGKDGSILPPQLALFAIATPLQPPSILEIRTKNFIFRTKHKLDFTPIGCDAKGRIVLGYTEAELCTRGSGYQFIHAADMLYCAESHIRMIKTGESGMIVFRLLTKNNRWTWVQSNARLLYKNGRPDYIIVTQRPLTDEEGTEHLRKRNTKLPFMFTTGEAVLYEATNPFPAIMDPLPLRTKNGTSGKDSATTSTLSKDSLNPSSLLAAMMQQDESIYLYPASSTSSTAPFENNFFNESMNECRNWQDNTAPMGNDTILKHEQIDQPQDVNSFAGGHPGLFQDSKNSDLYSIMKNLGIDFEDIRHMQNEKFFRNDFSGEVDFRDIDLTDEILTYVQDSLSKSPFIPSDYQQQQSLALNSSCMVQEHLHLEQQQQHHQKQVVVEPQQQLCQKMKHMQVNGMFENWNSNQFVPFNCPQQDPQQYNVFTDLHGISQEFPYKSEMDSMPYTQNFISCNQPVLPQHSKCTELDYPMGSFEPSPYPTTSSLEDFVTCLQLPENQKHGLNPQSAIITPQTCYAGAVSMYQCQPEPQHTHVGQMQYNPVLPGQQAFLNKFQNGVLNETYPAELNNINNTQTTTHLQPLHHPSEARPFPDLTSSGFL
Method in brief: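 Values derive from bidirectional fitting against DMSO negative control. Underlying signal: cis-element reporter mRNA in transiently transfected HepG2, harvested 24 h post-dose and measured by RT-PCR plus capillary electrophoresis.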

[5] = ATG_AP_1_CIS: Attagene CIS-FACTORIAL HepG2 Assay for human Activator Protein 1 (AP-1) (AID 2282931); details: HepG2 Attagene cis-factorial AP-1 reporter mRNA; actives raise or lower the signal
Method in brief: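 HepG2 cells transiently transfected with cis-element-driven multiplex reporter units; 24 h compound exposure. Reporter mRNA quantified by RT-PCR, FAM-labelled fragments resolved by capillary electrophoresis; bidirectional fit versus DMSO baseline.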

[6] = ATG_AP_2_CIS: Attagene CIS-FACTORIAL HepG2 Assay for human Activator Protein 2 (AP-2) (AID 2282932); details: HepG2 AP-2 cis-reporter, Attagene transcription factor profiling; actives raise or lower the signal
Method in brief: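 Assay in transfected HepG2 with promoter-regulated reporters, 24 h incubation after dosing. Signal is reporter mRNA fluorescence (RT-PCR, capillary electrophoresis), analysed for both increases and decreases relative to DMSO controls.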

[7] = ATG_BRE_CIS: Attagene CIS-FACTORIAL HepG2 Assay for human Bone Morphogenetic Protein (BMP) Response Element (BRE) (AID 2282933); details: HepG2 BMP response element reporter, Attagene transcription factor profiling; actives raise or lower the signal
Method in brief: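 Fluorescence-labelled reporter cDNA fragments, separated by capillary electrophoresis, gave the signal for this component of a 52-readout multiplex. HepG2 cells were transfected, exposed to chemicals for 24 h, and compared with DMSO using bidirectional fitting.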

[8] = molecular target: Retinoic acid receptor alpha (Homo sapiens) (UniProt P10276); assay: ATG_DR5_RAR_CIS: Attagene CIS-FACTORIAL HepG2 Assay for human Retinoic Acid Receptor Alpha (RARE), DR5 submotif (AID 2282934); details: HepG2 Attagene cis-factorial RARE DR5 reporter, mRNA; actives raise or lower the signal;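 on AC50: reporter responds to endogenous RAR alpha beta and gamma in HepG2 not RARA alone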
Chain of Retinoic acid receptor alpha (Homo sapiens) (P10276 whole entry, looked up): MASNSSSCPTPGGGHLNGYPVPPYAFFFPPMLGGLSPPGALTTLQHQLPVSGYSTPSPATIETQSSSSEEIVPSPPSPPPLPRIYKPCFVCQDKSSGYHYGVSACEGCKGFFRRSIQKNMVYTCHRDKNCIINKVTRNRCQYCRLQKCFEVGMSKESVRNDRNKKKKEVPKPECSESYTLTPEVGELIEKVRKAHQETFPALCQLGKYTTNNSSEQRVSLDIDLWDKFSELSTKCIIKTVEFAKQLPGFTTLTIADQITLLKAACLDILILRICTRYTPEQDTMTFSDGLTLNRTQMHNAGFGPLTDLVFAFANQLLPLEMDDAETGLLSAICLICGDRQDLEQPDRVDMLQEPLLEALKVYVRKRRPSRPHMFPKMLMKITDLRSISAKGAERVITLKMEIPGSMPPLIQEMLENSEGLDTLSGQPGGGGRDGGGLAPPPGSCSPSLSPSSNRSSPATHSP
Method in brief: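 Endpoint fitted in both directions relative to DMSO as negative control. It reflects DR5 cis-element reporter mRNA induction in transiently transfected HepG2 cells, measured 24 h after dosing through RT-PCR and fluorescent capillary electrophoresis.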

[9] = molecular target: Transcription factor E2F1 (Homo sapiens) (UniProt Q01094); assay: ATG_E2F_CIS: Attagene CIS-FACTORIAL HepG2 Assay for human E2F Transcription Factor 1 (AID 2282935); details: HepG2 Attagene cis-reporter, E2F reporter RNA transcripts; actives raise or lower the signal
Chain of Transcription factor E2F1 (Homo sapiens) (Q01094 whole entry, looked up): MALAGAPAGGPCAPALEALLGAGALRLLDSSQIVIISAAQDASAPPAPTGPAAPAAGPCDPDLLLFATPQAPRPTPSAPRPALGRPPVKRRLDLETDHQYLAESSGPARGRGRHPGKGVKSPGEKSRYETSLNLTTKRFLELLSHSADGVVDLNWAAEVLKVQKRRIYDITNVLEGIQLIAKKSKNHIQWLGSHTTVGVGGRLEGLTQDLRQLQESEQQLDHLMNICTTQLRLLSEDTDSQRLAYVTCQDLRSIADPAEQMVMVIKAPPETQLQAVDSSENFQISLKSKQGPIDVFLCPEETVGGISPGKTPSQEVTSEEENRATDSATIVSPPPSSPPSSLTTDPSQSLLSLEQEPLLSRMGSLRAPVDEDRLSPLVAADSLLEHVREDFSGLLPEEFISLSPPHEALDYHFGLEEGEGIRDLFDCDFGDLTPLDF
Method in brief: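 In this cis-factorial format, endogenous factor activity drives transfected reporters in HepG2; transcripts collected at 24 h are quantified by fluorescence after RT-PCR and capillary separation.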

[10] = ATG_E_Box_CIS: Attagene CIS-FACTORIAL HepG2 Assay for human Enhancer Box (E-box) (AID 2282936); details: HepG2 E-box cis-reporter transcription, actives raise or lower the signal
Method in brief: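 Measured 24 h post-dosing in HepG2 cells transfected with multiple cis-regulated reporter units, signal being reporter mRNA induction detected by fluorescent RT-PCR with capillary electrophoresis; gain or loss fitted against DMSO.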

[11] = ATG_M_61_CIS: Attagene CIS-FACTORIAL HepG2 Assay for M61 Transcription Factor (Internal Marker) (AID 2282937); details: HepG2 Attagene CIS-FACTORIAL M61 internal marker reporter; actives raise or lower the signal
Method in brief: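 HepG2 cells transiently transfected with cis-element-driven multiple reporter transcription units, dosed for 24 h. Reporter mRNA measured by RT-PCR, 6-FAM primer-extension labelling, HpaI digestion and capillary electrophoresis; bidirectional fit versus DMSO baseline.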

[12] = ATG_EGR_CIS: Attagene CIS-FACTORIAL HepG2 Assay for human Early Growth Response 1 (EGR1) (AID 2282938); details: HepG2 Attagene CIS-FACTORIAL EGR reporter mRNA; actives raise or lower the signal
Method in brief: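 HepG2 cells transiently transfected with cis-promoter-driven multiplexed reporter transcription units; reporter mRNA measured 24 h after compound dosing by RT-PCR, 6-FAM primer extension, HpaI digestion and capillary electrophoresis. Bidirectional fit versus DMSO baseline.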

[13] = ATG_M_19_CIS: Attagene CIS-FACTORIAL HepG2 Assay for M19 Transcription Factor (Internal Marker) (AID 2282939); details: HepG2 Attagene CIS-FACTORIAL M19 internal marker reporter; actives raise or lower the signal
Method in brief: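 HepG2, MRTU transient transfection, 24 h dosing. Total RNA → RT-PCR → 6-FAM primer extension → HpaI digest → CE fluorescence. Bidirectional curve fit, DMSO negative control.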

[14] = ATG_Ets_CIS: Attagene CIS-FACTORIAL HepG2 Assay for human Erythroblast Transformation Specific (ETS) (AID 2282941); details: HepG2 ETS cis-reporter transcription, actives raise or lower the signal
Method in brief: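 Cis-regulated reporter mRNA induction in HepG2 (transient transfection), 24 h exposure, RT-PCR plus capillary electrophoresis detection; DMSO serves as negative control and baseline.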

[15] = molecular target: Hepatocyte nuclear factor 3-beta (Homo sapiens) (UniProt Q9Y261); assay: ATG_FoxA2_CIS: Attagene CIS-FACTORIAL HepG2 Assay for human Forkhead box A2 (FOXA2) (AID 2282942); details: HepG2 cis-reporter transcription factor activity, 24 h; actives raise or lower the signal
Chain of Hepatocyte nuclear factor 3-beta (Homo sapiens) (Q9Y261 whole entry, looked up): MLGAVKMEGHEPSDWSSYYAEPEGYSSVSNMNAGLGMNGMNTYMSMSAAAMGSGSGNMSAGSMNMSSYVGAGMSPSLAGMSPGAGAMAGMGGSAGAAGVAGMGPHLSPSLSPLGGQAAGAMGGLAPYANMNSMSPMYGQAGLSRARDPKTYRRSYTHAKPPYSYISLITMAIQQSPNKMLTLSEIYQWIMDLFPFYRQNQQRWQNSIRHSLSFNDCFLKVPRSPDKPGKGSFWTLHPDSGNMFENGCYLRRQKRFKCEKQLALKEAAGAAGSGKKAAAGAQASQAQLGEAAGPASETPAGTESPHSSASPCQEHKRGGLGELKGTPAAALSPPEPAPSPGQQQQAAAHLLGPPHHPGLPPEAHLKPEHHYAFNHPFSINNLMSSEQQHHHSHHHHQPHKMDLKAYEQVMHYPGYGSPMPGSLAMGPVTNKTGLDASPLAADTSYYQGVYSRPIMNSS
Method in brief: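 HepG2 cells transiently transfected with multiple cis-regulated reporter transcription units, dosed for 24 h. Reporter mRNA measured by RT-PCR, 6-FAM labelling, HpaI digestion and capillary electrophoresis; bidirectional fitting against DMSO baseline.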

[16] = ATG_FoxO_CIS: Attagene CIS-FACTORIAL HepG2 Assay for human Forkhead box O (FoxO) (AID 2282943); details: HepG2 Attagene cis-reporter, FoxO element, mRNA; actives raise or lower the signal
Method in brief: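 Values reflect reporter mRNA induction or loss in HepG2 cells 24 h post-dosing, fitted bidirectionally with DMSO as negative control and baseline. Detection used RT-PCR and fluorescence capillary electrophoresis.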

[17] = ATG_GLI_CIS: Attagene CIS-FACTORIAL HepG2 Assay for human Zinc Finger Protein GLI1 (AID 2282945); details: HepG2, Attagene cis-factorial reporter mRNA, GLI element; actives raise or lower the signal
Method in brief: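 HepG2 cells transiently transfected with cis-promoter multiplexed reporter units report endogenous transcription factor activity. After 24 h chemical exposure, reporter mRNA was quantified by RT-PCR, 6-FAM labelling, HpaI digestion and capillary electrophoresis, with bidirectional fitting against DMSO.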

[18] = ATG_ERE_CIS: Attagene CIS-FACTORIAL HepG2 Assay for Estrogen Response Element (ERE) (AID 2282940); details: HepG2 ERE cis-reporter, Attagene RNA transcript; actives raise or lower the signal
Method in brief: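 After a 24 h chemical treatment, RNA from reporter-transfected HepG2 cells is reverse-transcribed, PCR-amplified and fluorescently labelled. Fragments separated by capillary electrophoresis give reporter signal; DMSO serves as negative control.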

[19] = ATG_GATA_CIS: Attagene CIS-FACTORIAL HepG2 Assay for human GATA Binding Protein (AID 2282944); details: HepG2 GATA cis-element reporter, Attagene multiplex mRNA; actives raise or lower the signal
Method in brief: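 Cells: HepG2, transiently transfected with cis-regulated reporter transcription units. Exposure: 24 h. Detection: RT-PCR plus capillary electrophoresis of FAM-labeled fragments. Analysis: bidirectional, DMSO as baseline.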

Measured: AC50

NCCCCCCN
not listed: [18] | [19]
inactive: all other assays above

CC(C)(N)CO
not listed: [8] | [10] | [11]
inactive: all other assays above

O=C(O)c1ccc([N+](=O)[O-])cc1
not listed: [8] | [9] | [18] | [19]
inactive: all other assays above

OCCOc1cccc(OCCO)c1
not listed: [7] | [18]
inactive: all other assays above

Nc1cc(Cl)c(O)c(Cl)c1
active: [3] 186 µM | [12] 136 µM | [16] 135 µM | [17] 157 µM
not listed: [8] | [9]
inactive: all other assays above

CCCCc1ccc(N)cc1
active: [18] 29.6 µM
not listed: [7] | [8] | [11]
inactive: all other assays above

CCCCC(CC)COC(=O)/C=C\C(=O)OCC(CC)CCCC (stereo unspecified)
active: [1] 45 µM | [2] 56.9 µM | [8] 100 µM | [9] 100 µM
not listed: [5] | [10] | [18]
inactive: all other assays above

NC(=O)NC1NC(=O)NC1=O (stereo unspecified)
not listed: [8] | [18]
inactive: all other assays above
